# Source: the OligoGym collection
# Target: MRPL14
# Experiment: pooled miR-30 sensor sort-seq; sequence = guide strand
# Conditions: shRNA
# Note: reference of the scale not given here.
row,Sequence,sensor-assay potency score (higher = more potent)
1,TTGCCCACTCCATTCTTCTTAT,-0.852
2,TGAATCGCACTCAGACTCCCAG,-0.455
3,TTGATGGCCAGTAGTATCTGGT,-0.918
4,TTGTTGGAGTCGAATCTGGGGG,-0.711
5,TCATCTTCTGAATCGCACTCAG,-0.0883
6,TGTTGGAGTCGAATCTGGGGGT,-0.258

# Target: MRPL21
# Experiment: as above
# Conditions: shRNA
row,Sequence,sensor-assay potency score (higher = more potent)
1,TTCATTTCCAATTAAGATCAGG,-0.523
2,TATCCGGAGGACAGTCTGCGGG,-1.15
3,TTATCCGGAGGACAGTCTGCGG,-1.53
4,TTTTAGGAACATATCCTGGTAG,0.0621
5,TCTGTGAATTGAACCTTCGAGA,-0.658
6,TTCTACTCGAACAAGATCCTTT,0.318
7,AATTGAACCTTCGAGAAGCAGA,-0.954
8,TTCTTCTTGAAGTTTTTCCTTT,-0.465
9,TTGAAGTTTTTCCTTTTCCTGA,-0.489
10,TTTAGGAACATATCCTGGTAGA,-0.392
11,TCGAACAAGATCCTTTCCGAGG,-1.49
12,TATCCTGGTAGATATGAAGTGC,-0.473

# Target: MRPL30
# Experiment: as above
# Conditions: shRNA
row,Sequence,sensor-assay potency score (higher = more potent)
1,TTTGTGACGAATCCAATCTGTA,-0.546
2,TTTGTCACAGTCTGTAGTCTGC,-0.242
3,TATTCTTGTGAACTTGAGGGGT,0.0626
4,TTCAATTTTGCATTCACTGAAG,-0.704
5,TATTCTGGTAACAATATGCAGT,-0.632
6,TTTTTCTAATCCAAGCATCTTT,-0.539
7,TCACAGTCTGTAGTCTGCCTGG,-0.534
8,TTAAATAAAAACAATTTGCATT,-0.896
9,ATTCTTGTGAACTTGAGGGGTA,-0.0278
10,TAGACATGTTCTCCTCTGCTGG,-0.684

# Target: MRPS18C
# Experiment: as above
# Conditions: shRNA
row,Sequence,sensor-assay potency score (higher = more potent)
1,TTGTGAACAACCTCTTCTCCAA,-0.0976
2,TACCTGTTGTGAACAACCTCTT,0.47
3,TGCTTTTGTGATTTCTTTCTGT,0.125
4,ATTTCTTTCTGTTTCTTCCCAC,0.584
5,TTTCTTCCCACAAAGACCTGTA,0.204
6,TTGAGCTCTCTTAATTGCTTTT,-1.05
7,TGTGATTTCTTTCTGTTTCTTC,0.701
8,TTTGAGCTCTCTTAATTGCTTT,-0.321
9,TACCAAGTGTGTCAACTTCTTC,-0.886
10,TTTCTTTCTGTTTCTTCCCACA,-1.1
11,TAGGGTCCTTGAGATATGCAGG,-0.899
12,ATACCTGTTGTGAACAACCTCT,-0.0858
